Measurements as given in PubChem BioAssay (Tox21).
Several values for one entry are separate records, joined by “and”; a condition that tells them apart may be missing. Equal values may be shown once. Inconclusive results are not listed. The source holds several records for some structures; these can differ, active in one and inactive in another. Activity calls are given as the source filed them. Unless noted, the call rests on the fitted dose curve; in most records, active means well fitted curve in the direction sought with a large enough effect in the repeat runs; inconclusive means weak or mixed curves; inactive means no such curve, though single readings can be large; an effect the other way counts as inactive or inconclusive.

Assays:
[1] = A CellTox Green Cytotoxicity Assay to monitor cytotoxicity in HEK293 cells - 32 hour (AID 1224881); further: nearly all actives have a fitted effect of over 40% in size; further: potency means the concentration at half of the fitted maximal effect
In short: (§1)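 Cells (HEK293, 600/well) and dye reagent are dispensed together. After 5 h at 37 C, 23 nL compound is pinned in. Plates stay at 37 C for 40 h with fluorescence read at 0h, 8h, 16h, 24h, 32h and 40h.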

[2] = A CellTox Green Cytotoxicity Assay to monitor cytotoxicity in HepG2 cells - 32 hour (AID 1224883); further: nearly all actives have a fitted effect of over 50% in size
In short: (§2)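 Cells and non-lytic dye reagent are dispensed together (600 HepG2 cells/well) and incubated 5 h before DMSO compound transfer. Kinetic fluorescence is then recorded in the same wells during 40 h at 37 C.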

[3] = A CellTox Green Cytotoxicity Assay to monitor cytotoxicity in HEK293 cells - 8 hour (AID 1224884); further: nearly all actives have a fitted effect of over 35% in size
In short: as §1

[4] = qHTS RealTime-Glo MT Cell Viability Assay in HepG2 cells - 16 hour (AID 1224885); further: nearly all actives have a fitted effect of over 50% in size; further: potency means the concentration at half of the fitted maximal effect
In short: (§3)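 Tox21 10K library screened in qHTS format on HepG2 cells carrying RealTime-Glo reagents. Compounds were added after a 5 h preincubation, and the luminescent signal from continuous culture was measured repeatedly during 40 h treatment.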

[5] = qHTS RealTime-Glo MT Cell Viability Assay in HEK293 cells - 24 hour (AID 1224886); further: nearly all actives have a fitted effect of over 50% in size; further: potency means the concentration at half of the fitted maximal effect
In short: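 Luminescence generated by NanoLuc from substrate produced by living HEK293 cells served as the viability signal. Each value reflects the reading at its stated time point during continuous 40 h compound exposure at 37 C.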

[6] = qHTS RealTime-Glo MT Cell Viability Assay in HEK293 cells - 8 hour (AID 1224887); further: nearly all actives have a fitted effect of over 50% in size; further: potency means the concentration at half of the fitted maximal effect
In short: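 Real-time viability in HEK293: signal arises when living cells convert a prosubstrate for NanoLuc in the medium, so luminescence tracks viable cell number. Compound (23 nL, DMSO) added 5 h post-seeding; kinetic reads at 0–40 h, 37 C.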

[7] = A CellTox Green Cytotoxicity Assay to monitor cytotoxicity in HEK293 cells - 16 hour (AID 1224888); further: nearly all actives have a fitted effect of over 35% in size
In short: as §1

[8] = qHTS RealTime-Glo MT Cell Viability Assay in HepG2 cells - 0 hour (AID 1224889); further: nearly all actives have a fitted effect of over 50% in size
In short: as §3

[9] = A CellTox Green Cytotoxicity Assay to monitor cytotoxicity in HepG2 cells - 8 hour (AID 1224890); further: nearly all actives have a fitted effect of over 45% in size
In short: as §2

[10] = qHTS assay to identify small molecule antagonists of the estrogen receptor alpha (ER-alpha) signaling pathway using the BG1 cell line in the presence of 0.1 nM 17-beta-estradiol - cell viability counter screen (AID 1259241); further: nearly all actives have a fitted effect of over 40% in size; further: potency means the concentration at half of the fitted maximal effect
In short: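 Viability in VM7Luc4E2 cells after 22 hr compound exposure under 0.1 nM 17beta-estradiol stimulation, by CellTiter-Fluor.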

[11] = qHTS assay to identify small molecule antagonists of the androgen receptor (AR) signaling pathway using the MDA cell line in the presence of 0.5 nM R1881 - cell viability counter screen (AID 1259242); further: nearly all actives have a fitted effect of over 45% in size; further: potency means the concentration at half of the fitted maximal effect
In short: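 Steps: plate MDA-kb2 cells, rest 5 hr at 37C without CO2; pin in compounds in DMSO; add R1881 to 0.5 nM final; incubate 16 hr; add CellTiter-Fluor, 30 min; read fluorescence.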

[12] = target: Estrogen receptor (Homo sapiens) (UniProt P03372); assay: qHTS assay to identify small molecule antagonists of the estrogen receptor alpha (ER-alpha) signaling pathway using the BG1 cell line in the presence of 0.1 nM 17-beta-estradiol (AID 1259244); further: nearly all actives have a fitted effect of over 50% in size; further: potency means the concentration at half of the fitted maximal effect
Sequence of Estrogen receptor (Homo sapiens) (P03372 whole entry, looked up): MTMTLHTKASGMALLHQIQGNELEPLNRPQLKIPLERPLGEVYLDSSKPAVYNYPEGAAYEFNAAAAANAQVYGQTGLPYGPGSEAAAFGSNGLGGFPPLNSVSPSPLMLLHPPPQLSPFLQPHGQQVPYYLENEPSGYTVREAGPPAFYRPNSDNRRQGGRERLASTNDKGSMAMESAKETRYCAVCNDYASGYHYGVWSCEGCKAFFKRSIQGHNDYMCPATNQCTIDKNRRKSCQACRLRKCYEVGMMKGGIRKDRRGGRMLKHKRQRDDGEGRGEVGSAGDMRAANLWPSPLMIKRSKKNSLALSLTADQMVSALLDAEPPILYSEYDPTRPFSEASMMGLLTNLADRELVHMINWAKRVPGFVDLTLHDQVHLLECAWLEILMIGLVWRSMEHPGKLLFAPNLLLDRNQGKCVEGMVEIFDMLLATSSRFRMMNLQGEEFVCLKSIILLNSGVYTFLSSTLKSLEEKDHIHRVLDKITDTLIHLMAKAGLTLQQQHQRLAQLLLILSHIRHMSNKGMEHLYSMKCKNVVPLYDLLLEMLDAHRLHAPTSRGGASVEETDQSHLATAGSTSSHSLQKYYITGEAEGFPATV
In short: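 Antagonist mode: compounds in DMSO are pinned onto VM7Luc4E2 reporter cells, 0.1 nM final 17beta-estradiol is added, and after 22 h at 37C luciferase luminescence is measured with ONE-Glo.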

[13] = qHTS assay to identify small molecule HDAC inhibitors (AID 1259364);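 further: wild-type HCT-116 cells with endogenous class I/II HDAC activity; top concentration of the series differs between compounds; nearly all actives have a fitted effect of over 45% in size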
In short: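 Cells (HCT-116, wild type) are seeded at 1,500 per well, incubated overnight, treated with compound in DMSO for 2 hr, then developed with HDAC-Glo I/II reagent for 30 min at room temperature.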

[14] = qHTS assay to identify small molecule HDAC inhibitors - cell viability counter screen (AID 1259365)
In short: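 Cytotoxicity was gauged in wild-type HCT-116 cells after a brief 2hr treatment with DMSO-dissolved compounds at 37C and 5% CO2, using CellTiter-Glo luminescence developed for 30min at room temperature.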

[15] = qHTS assay to identify small molecule agonists of the sonic hedgehog signaling (Shh) pathway - cell viability counter screen (AID 1259366); further: nearly all actives have a fitted effect of over 50% in size; further: potency means the concentration at half of the fitted maximal effect
In short: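 Stable Gli1-Luc NIH/3T3 clone, 2,000 cells/well. Compound exposure 24hr at 37C. Read-out: CellTiter-Fluor fluorescence.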

[16] = qHTS assay to identify small molecule antagonists of the sonic hedgehog signaling (Shh) pathway - cell viability counter screen (AID 1259367); further: nearly all actives have a fitted effect of over 55% in size; further: potency means the concentration at half of the fitted maximal effect
In short: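 Conditioned medium drove Shh signaling in 3T3 Gli1-Luc cells exposed to compounds at 37C and 5% CO2. Viability was determined from CellTiter-Fluor fluorescence, with reagent incubated 1 hr after 23 hr of treatment.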

[17] = qHTS assay to identify small molecule agonists of the sonic hedgehog signaling (Shh) pathway (AID 1259368; calls by dose curve;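 further: NIH/3T3-derived 3T3Gli1-Luc cells carrying a stable Gli1-driven firefly luciferase reporter; series mostly up to about 92 µM; nearly all actives have a fitted effect of over 15% in size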)
In short: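 Cells of a mouse NIH/3T3 clone stably expressing luciferase under the Gli1 transcriptional response element are exposed to test chemicals for 24 hr at 37 C. Pathway activation is detected as a rise in luminescence.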

[18] = A CellTox Green Cytotoxicity Assay to monitor cytotoxicity in HepG2 cells - 0 hour (AID 1224882); further: nearly all actives have a fitted effect of over 35% in size
In short: as §2

[19] = target: Androgen receptor (Homo sapiens) (UniProt P10275); assay: qHTS assay to identify small molecule antagonists of the androgen receptor (AR) signaling pathway using the MDA cell line in the presence of 0.5 nM R1881 (AID 1259243); further: nearly all actives have a fitted effect of over 50% in size; further: potency means the concentration at half of the fitted maximal effect
Sequence of Androgen receptor (Homo sapiens) (P10275 whole entry, looked up): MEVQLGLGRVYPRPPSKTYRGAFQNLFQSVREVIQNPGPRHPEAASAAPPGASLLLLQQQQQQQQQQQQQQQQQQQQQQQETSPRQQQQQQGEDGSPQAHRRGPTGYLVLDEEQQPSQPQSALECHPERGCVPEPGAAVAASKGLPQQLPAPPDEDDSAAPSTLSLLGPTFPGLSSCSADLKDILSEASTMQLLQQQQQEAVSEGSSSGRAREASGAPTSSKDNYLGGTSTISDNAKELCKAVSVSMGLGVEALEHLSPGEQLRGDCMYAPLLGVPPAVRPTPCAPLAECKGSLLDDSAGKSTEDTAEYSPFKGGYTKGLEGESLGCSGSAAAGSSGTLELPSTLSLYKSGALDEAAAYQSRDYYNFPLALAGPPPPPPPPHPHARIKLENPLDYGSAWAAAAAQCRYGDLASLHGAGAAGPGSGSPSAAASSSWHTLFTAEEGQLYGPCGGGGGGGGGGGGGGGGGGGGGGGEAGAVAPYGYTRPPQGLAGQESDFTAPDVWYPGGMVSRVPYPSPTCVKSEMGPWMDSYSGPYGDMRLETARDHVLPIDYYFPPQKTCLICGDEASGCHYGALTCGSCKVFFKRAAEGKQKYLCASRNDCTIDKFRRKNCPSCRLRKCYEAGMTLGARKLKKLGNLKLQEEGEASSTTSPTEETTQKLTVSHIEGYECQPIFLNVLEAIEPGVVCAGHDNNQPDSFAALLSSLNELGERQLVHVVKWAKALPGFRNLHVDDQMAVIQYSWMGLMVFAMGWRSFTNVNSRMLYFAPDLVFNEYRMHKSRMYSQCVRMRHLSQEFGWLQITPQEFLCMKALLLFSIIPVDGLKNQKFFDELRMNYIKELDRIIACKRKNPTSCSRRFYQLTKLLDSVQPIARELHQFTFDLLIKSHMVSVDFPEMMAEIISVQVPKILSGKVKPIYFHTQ
In short: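 Stably transfected MDA-kb2 cells express luciferase from an MMTV promoter bearing both AR and GR response elements. Compounds plus 0.5 nM R1881 (final) were incubated 16 hr at 37C without CO2, then luminescence measured.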

[20] = qHTS assay to identify small molecule phospholipidosis (PLD) inducers (AID 1259344; active means well fitted curve in the direction sought with a large enough effect; an effect the other way counts as inactive or inconclusive)
In short: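 After 4 h attachment on collagen I, HepG2 cells were dosed with compound alongside LipidTOX Red, kept 24 h at 37 C, fixed, and imaged for lamellar phospholipid pits.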

Measured: Potency

CC(=[OH+])/C=C(/C)[O-].CC(=[OH+])/C=C(\C)[O-].CC(=[OH+])/C=C(\C)[O-].[Fe]
inactive: [1] | [2] | [3] | [4] | [5] | [6] | [7] | [8] | [9] | [10] | [11] | [12] | [13] | [14] | [15] | [16] | [17]

Oc1ccccc1Br
inactive: [1] | [2] | [5] | [6] | [7] | [8] | [9] | [10] | [11] | [12] | [13] | [14] | [15] | [16] | [17]

O=C(CCl)Nc1ccccc1
active: [5] 43.6 µM | [10] 61.1 µM | [11] 61.1 µM | [19] 48.6 µM | [12] 61.1 µM | [15] 12.2 µM | [16] 27.3 µM
inactive: [18] | [2] | [3] | [4] | [6] | [7] | [8] | [9] | [13] | [14] | [17]

Clc1ccc(CO/N=C(\Cn2ccnc2)c2ccc(Cl)cc2Cl)c(Cl)c1
active: [4] 21.3 µM | [5] 21.3 µM | [6] 19 µM
inactive: [1] | [3] | [7] | [8] | [10] | [20] | [13] | [14] | [17]

Nc1ccc([N+](=O)[O-])cc1Cl
inactive: [1] | [2] | [3] | [4] | [5] | [6] | [7] | [8] | [9] | [12] | [13] | [14] | [15] | [16] | [17]
active: [19] 24.3 µM

Clc1ccc(C(c2ccc(Cl)cc2)C(Cl)(Cl)Cl)cc1
active: [5] 39.2 µM and 43.6 µM | [6] 39.2 µM
55.3 µM (active) and inactive: [1]
inactive: [2] | [4] | [7] | [8] | [9] | [10] | [11] | [20] | [13] | [14] | [16]
48.9 µM (active) and inactive: [15]

N#CCCSCCC#N
inactive: [1] | [2] | [3] | [5] | [6] | [7] | [8] | [9] | [10] | [11] | [19] | [12] | [13] | [14] | [15] | [16] | [17]

COc1ccc(/C(=C/C(=O)N2CCOCC2)c2ccc(Cl)cc2)cc1OC
active: [19] 1.54 µM
inactive: [1] | [2] | [3] | [4] | [7] | [9] | [10] | [11] | [13] | [14] | [15] | [17]
